Screening results deposited in PubChem BioAssay by DiRusso Lab, Biochemistry Department, University of Nebraska.
The sample as a whole holds a higher share of hits than the screen did.
Chlamy TAG = increases triacylglycerol in Chlamydomonas reinhardtii; 44,000 compounds, 0.84% hits; AID 1159537; Chlamydomonas reinhardtii TAG, Nile Red fluorescence, 72 h; calls only at 10 µM (by protocol); call rule not given here;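 further: hits raise Nile Red signal meaning more stored TAG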
Each line names hits and unclear results; the compound was inactive in the other large screens.

CCN(CC)C(=O)C1CCCN(Cc2ccccc2C)C1 (stereo not given)	none
CCN1CCN(Cc2ccc(N(CC)CC)cc2)CC1	Chlamy TAG active
Brc1ccc2ncnc(N3CCOCC3)c2c1	none
O=C(c1ccccc1)N1CCN(C2C3CC4CC(C3)CC2C4)CC1 (stereo not given)	none
O=C(COc1ccc(Cl)cc1Cl)Nc1cccc(NC(=O)c2ccco2)c1	none
COc1cccc(C(=O)Nc2ccc3oc(-c4ccncc4)nc3c2)c1	Chlamy TAG active
COc1ccc(-c2nc(-c3ccncc3)no2)cc1F	none
Clc1ccccc1OCCN1CCCC1	none
COc1ccc(-c2nc3c4c5c(sc4ncn3n2)CCCC5)cc1	none
Cn1cnnc1SCC(=O)c1ccc(F)cc1	none
Cc1ccc(NC(=O)CCC2CCCCC2)c([N+](=O)[O-])c1	none
COc1cc(C)nc(NCc2ccccc2)n1	Chlamy TAG active
C/C(=C\c1ccccc1)CN(C)CCN(C)C	Chlamy TAG active
COc1ccc(N2CCN(Cc3cccs3)CC2)cc1	none
COc1ccc(C)cc1NS(=O)(=O)c1ccc(NS(=O)(=O)c2ccccc2)cc1	none
O=C(Nc1cccc([N+](=O)[O-])c1)c1ccc(Br)c(S(=O)(=O)N2CCCC2)c1	none
CCCC(=O)Nc1cc(OC)c(Cl)cc1OC	none
Cc1cc(C)c(S(=O)(=O)N2CCN(c3ccccc3)CC2)cc1Br	none
O=S(=O)(c1ccc(F)cc1)N1CCCN(S(=O)(=O)c2ccc(F)cc2)CC1	none
O=C(COc1ccc(Cl)cc1)Nc1ccccc1I	none
Cc1ccc(NC(=O)CCC(=O)O)c(C)c1	none
COc1ccc(CN(C)C2CCCCC2)cc1C	Chlamy TAG active
CC(C)(C)c1csc(NC(=O)c2ccc(N3CCOCC3)c([N+](=O)[O-])c2)n1	Chlamy TAG active
COCCC(=O)NC12CC3CC(CC(C3)C1)C2	none
CC(=O)Nc1ccc(NC2=CC(=O)CC(c3ccccc3)C2)cc1 (stereo not given)	none
CCc1ccc(N(CC(=O)Nc2ccccc2CC)S(C)(=O)=O)cc1	none
Cc1n[nH]c(C)c1-c1cccc([N+](=O)[O-])c1	none
COc1ccc(C(=O)c2ccc(N3CCN(C)CC3)c([N+](=O)[O-])c2)cc1	Chlamy TAG active
O=C(Nc1nc(NC(=O)c2ccccc2)n(-c2ccccc2)n1)c1ccccc1	none
COc1ccc(N2CCN(C(=O)COc3ccc(Cl)cc3)CC2)cc1	none
CCOc1cc(CN2CCN(c3ccccc3OC)CC2)ccc1OC	none
C=CCOc1ccccc1CNc1cc(OC)ccc1OC	none
COc1ccc(N2CCN(Cc3cccnc3)CC2)cc1	none
CN(CCc1ccccc1)C1CCN(Cc2ccccc2)CC1	Chlamy TAG active
Cc1cccc(C(=O)Nc2ccc(C)cc2NC(=O)c2cccc(C)c2)c1	none
NC(=O)C1CCN(CC2CC=CCC2)CC1 (stereo not given)	none
Cc1ccc(C(=O)Nc2ccncc2)cc1[N+](=O)[O-]	none
CCOc1ccccc1C(=O)Nc1cccc(OC)c1	none
COc1cc(CN2CCN(c3ccc([N+](=O)[O-])cc3)CC2)cc(Br)c1O	none
Cc1ccc(NS(=O)(=O)c2ccccc2C)cc1	none
O=C(CN(Cc1ccccc1)S(=O)(=O)c1ccc(F)cc1)NC1CCCCC1	none
O=Cc1ccc(-c2ccc(Cl)cc2)o1	none
CC(C)=C1C2CCC1C(C(=O)Nc1nc(-c3ccc(F)cc3)cs1)C2C(=O)O (stereo not given)	none
O=C(Nc1ccc2oc(-c3ccncc3)nc2c1)c1ccccc1	none
CCOc1ccc(N(CC(=O)NCc2ccncc2)S(=O)(=O)c2ccc(SC)cc2)cc1	none
O=C(Nc1ccc(N2CCN(C(=O)c3ccccc3)CC2)cc1)c1ccc(Cl)cc1Cl	Chlamy TAG active
COc1ccc(NC(=O)C(Cl)Cl)cc1Cl	none
COCCNc1ncnc2ccc(C)cc12	none
COc1ccc(CN2CCCC(O)C2)cc1C (stereo not given)	none
O=C1CC(N2CCN(Cc3ccc4c(c3)OCO4)CC2)C(=O)N1CCc1ccccc1 (stereo not given)	Chlamy TAG active
Cc1ccc2nc(/C(C#N)=C\C=C\c3ccco3)[nH]c2c1	none
O=c1c2ccccc2ncn1CCOCCOc1ccccc1-c1ccccc1	none
Cc1ccc(NC(=O)CC(C)C)c(NC(=O)CC(C)C)c1	Chlamy TAG active
CN1CCN(c2ccc(C(=O)c3ccc(Cl)cc3)cc2[N+](=O)[O-])CC1	none
O=C1c2ccc(Oc3ccc4c(c3)C(=O)N(c3nccs3)C4=O)cc2C(=O)N1c1nccs1	none
NS(=O)(=O)c1ccc(CNC2CC(=O)N(c3ccc(C(=O)O)cc3)C2=O)cc1 (stereo not given)	none
COc1cccc(N(C(C)=O)C2=C(NC3CCCCC3)C(=O)c3ccccc3C2=O)c1	none
CCc1cccc(CC)c1NC(=O)c1ccc(N)cc1	none
Cc1ccc(OCc2nc(-c3ccccn3)no2)cc1C	none
COc1cccc(C(=O)N2CCN(Cc3ccc(Cl)cc3)CC2)c1	none
C=C(C)CN(CC)C(=O)C1CCN(CC2CC=CCC2)CC1 (stereo not given)	Chlamy TAG active
COCCNC(=O)c1ccc(OC)c([N+](=O)[O-])c1	none
CCOc1ccccc1C(=O)Nc1nc(C)cs1	none
O=C(Nc1ccc2oc(-c3cccnc3)nc2c1)c1ccncc1	none
COc1ccc(C(=O)N2CCN(C3CCC(c4ccccc4)CC3)CC2)cc1OC (stereo not given)	none
CC1(C)Cc2c(sc3c2C2NNNN2C2=NNNN23)CO1 (stereo not given)	none
COc1ccc(CN2CCN(Cc3ccc([N+](=O)[O-])cc3)CC2)cc1OC	Chlamy TAG active
Cc1ccc(N2CCN(C3C4CC5CC(C4)CC3C5)CC2)cc1 (stereo not given)	none
CCN(CC)c1ccc(CN2CCSCC2)cc1	none
COc1cc(OC)cc(C(=O)NCc2ccccc2Cl)c1	none
COc1ccc(CN2CCN(CC3CC4C=CC3C4)CC2)cc1OC (stereo not given)	Chlamy TAG active
N#COc1ccc(Nc2ccc(OC#N)cc2)cc1	none
CCN1CCN(C(=O)c2ccc(Cl)cc2[N+](=O)[O-])CC1	none
COc1ccc(CN2CCN(C/C=C/c3ccccc3)CC2)cc1	Chlamy TAG active
COc1ccccc1Cc1nc(-c2ccc([N+](=O)[O-])cc2)no1	none
COc1ccc(-c2nc3cc(NC(=O)c4ccccc4)ccc3o2)cc1	none
COc1ccccc1N1CCN(C2CCN(CC3CC4C=CC3C4)CC2)CC1 (stereo not given)	Chlamy TAG active
CCCNC1=C(N(C(C)=O)c2cccc(F)c2)C(=O)c2ccccc2C1=O	none
C(=C\c1ccccc1)/CN1CCN(c2ncccn2)CC1	none
CS(=O)(=O)N(CC(=O)NC1CC2CCC1C2)c1cccc(Cl)c1Cl (stereo not given)	none
Cc1cc(C)nc(N(C)S(=O)(=O)c2ccc(N)cc2)n1	none
O=C(CCCN1C(=O)c2ccccc2C1=O)Nc1ccc([N+](=O)[O-])cc1	none
Cc1ccc(C(=O)Nc2ccc(F)c(Cl)c2)cc1[N+](=O)[O-]	none
COc1ccc(O)c(CN2CCOCC2)c1	none
CCN1CCN(C2CCC(C)CC2)CC1 (stereo not given)	Chlamy TAG active
CCc1c(C)sc(NC(=O)c2ccc(OC)cc2OC)c1C(N)=O	none
Cc1nc(NS(=O)(=O)c2ccc([N+](=O)[O-])cc2)sc1C	none
COc1ccc(CN(C)C2CCCCC2)cc1	Chlamy TAG active
CCN(CC)CC#Cc1ccc(C#CCN(CC)CC)cc1	Chlamy TAG active
Cc1sc(NC(=O)CCc2ccccc2)c(C(=O)O)c1C	none
Cc1ccc(-c2nnc(-c3ccccc3Cl)o2)cc1	none
O=C(Nc1ccccc1C(=O)Nc1ccc([N+](=O)[O-])cc1)c1ccccc1	none
COc1cc(OC)c(OC)cc1CN1CCC(N2CCN(c3ccccc3OC)CC2)CC1	none
CC(C)Oc1ccc(C(O)=C2C(=O)C(=O)N(Cc3cccnc3)C2c2cccs2)cc1 (stereo not given)	none
C(#CC12CC3CC(CC(C3)C1)C2)CN1CCOCC1	Chlamy TAG active
